Compound activity deposited in PubChem by several laboratories.
In the library only some 4.1% were active in any assay of this set; here they are far more common.
RecA splice inh = blocks M. tuberculosis RecA intein splicing | inhibition, % (concentration not given with the values) | AID 2221 | hit rate 0.75% among 290,000 | cell-free RecA intein splicing, fluorescence | P9WHJ3; in the data active = inhibition above about 30%
UGM FP inh = Mtb UDP-galactopyranose mutase inhibition | purified UGM, fluorescence polarization probe displacement | inhibition, % at 10 µM | hit rate 0.06% among 320,000 | AID 504406; in the data active = inhibition above about 10%, passing the limit was not always enough
Target sequence (P9WIQ1 whole entry, looked up): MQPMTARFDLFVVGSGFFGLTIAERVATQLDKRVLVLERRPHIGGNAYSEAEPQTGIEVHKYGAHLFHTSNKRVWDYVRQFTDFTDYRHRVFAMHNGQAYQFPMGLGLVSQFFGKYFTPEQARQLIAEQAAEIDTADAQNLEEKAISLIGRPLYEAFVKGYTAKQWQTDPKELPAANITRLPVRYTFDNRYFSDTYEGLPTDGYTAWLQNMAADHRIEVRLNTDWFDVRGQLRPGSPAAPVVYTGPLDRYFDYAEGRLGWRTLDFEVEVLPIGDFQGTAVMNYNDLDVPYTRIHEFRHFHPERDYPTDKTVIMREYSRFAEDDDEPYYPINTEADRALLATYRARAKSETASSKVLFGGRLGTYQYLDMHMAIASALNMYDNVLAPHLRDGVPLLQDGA
Rv3671c inh = inhibits the M. tuberculosis serine protease Rv3671c; hit rate 0.048% among 320,000; AID 2606; inhibition, % at 5.96 µM; in the data active = inhibition above about 38%;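 note: extracellular domain of Rv3671c used as enzyme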
BH1578 lux ind = inducers of Vibrio cholerae quorum light production without autoinducers; AID 588436; activation, % at 18.7 µM; V. cholerae BH1578 lux reporter, luminescence, 6 h; hit rate 0.16% among 350,000; in the data active = activation mostly above about 9.7%, no sharp cut-off
FBA Mtb inh = inhibitors of M. tuberculosis fructose-bisphosphate aldolase; P9WQA3; purified M. tuberculosis FBA, fluorescence read-out; inhibition, % at 1 µM; hit rate 2.3% among 360,000; in the data active = inhibition above about 27%
GDH-TPI inh = GDH-TPI coupled enzyme inhibition counter-screen; hit rate 1.2% among 360,000; inhibition, % at 4.8 µM; GDH-TPI coupled enzyme counterscreen, NADH absorbance; AID 588335; in the data active = inhibition above about 30%
Each line names hits and unclear results; the compound was inactive in the other large screens.

CC(OC(=O)c1nccnc1N)C(=O)Nc1ccc(S(=O)(=O)N2CCCC2)cc1 (centres undefined)	FBA Mtb inh 142 (no result: UGM FP inh)
CCCc1[nH]nc2c1C(c1ccc(OC(=O)N3CCOCC3)cc1)C(C#N)=C(N)O2 (centres undefined)	RecA splice inh 48
CCOC(=O)Cc1csc(NC(=O)CN2CCOCC2)n1	none
CC(=O)Nc1ccc(S(=O)(=O)NCC2(N3CCOCC3)CCCCC2)cc1	none (no result: RecA splice inh, UGM FP inh, Rv3671c inh)
O=S(=O)(Nc1cccc(S(=O)(=O)N2CCCC2)c1)c1ccccc1F	none (no result: RecA splice inh)
COc1ccc(C2Nc3ccccc3C(=O)N2c2ccc(C)cc2)cc1Cn1nc(C)c([N+](=O)[O-])c1C (centres undefined)	none
C[C@@H]1CCCCO[C@@H](CN(C)C(=O)CCCN(C)C)[C@@H](C)CN([C@H](C)CO)C(=O)c2cc(NC(=O)CCC(F)(F)F)ccc2O1	none (no result: RecA splice inh, UGM FP inh, Rv3671c inh)
Cc1c(-c2nc3ccccc3[nH]2)cnn1C	none (no result: RecA splice inh)
Cc1cccc(C2=NN(c3ccccc3)[C@@H](C(=O)N3CCOC3=O)[C@@H]2c2ccc([N+](=O)[O-])cc2)c1	none (no result: RecA splice inh, UGM FP inh, Rv3671c inh)
Cn1cnc([N+](=O)[O-])c1S(=O)(=O)Oc1cccc2ccccc12	none (no result: RecA splice inh, UGM FP inh, Rv3671c inh)
COc1ccc(C(O)c2nc(-c3cccc(NC(C)=O)c3)cs2)cc1 (centres undefined)	none (no result: RecA splice inh, UGM FP inh, Rv3671c inh)
Cc1c(CC(=O)N2CCN(C(=O)C3COc4ccccc4O3)CC2)c(=O)oc2cc(O)ccc12 (centres undefined)	FBA Mtb inh active
c1ccc(-c2nnsc2-c2ncc[nH]2)cc1	none
Cc1cc(C)n2nc(C(=O)OC(C)C(=O)c3ccccc3)nc2n1 (centres undefined)	none
O=C(/C(=C(\O)c1ccccc1)c1nc2ccccc2[nH]1)c1ccccc1	GDH-TPI inh 39.7
COc1ccc2[nH]c3c(NCCCN4CCCC4=O)ncnc3c2c1	FBA Mtb inh 152
CCc1cc(=O)oc2c(C)c(O)c(CN(C)C)cc12	FBA Mtb inh active, GDH-TPI inh 32.1
COc1cc2sc(-c3ccc(S(C)(=O)=O)cc3)c(-c3ccc4c(c3)OCO4)c2cc1OC	FBA Mtb inh 32 (no result: RecA splice inh)
COc1cccc2c1C(=O)c1c(O)c3c(c(O)c1C2=O)C[C@@](O)(C(=O)CO)C[C@@H]3O[C@H]1C[C@H](N)[C@H](O)[C@H](C)O1	UGM FP inh 40
O=C1Cc2cccc(=O)c(O)c2C(=O)O1	none (no result: RecA splice inh, UGM FP inh, Rv3671c inh)
Cc1ccccc1CN(c1ccc(C(=O)N2CCN(C)CC2)cc1)S(C)(=O)=O	none
CCCCNC(=O)c1nc(-c2ccncc2)oc1-c1ccccc1	FBA Mtb inh active (no result: RecA splice inh, UGM FP inh, Rv3671c inh, BH1578 lux ind, GDH-TPI inh)
O=[N+]([O-])c1ccc(-c2nc(Cl)c3c(n2)CCCC3)o1	BH1578 lux ind 30, GDH-TPI inh 32 (no result: RecA splice inh, UGM FP inh, Rv3671c inh)
CN(C)/N=C/c1ccc(P(c2ccc(/C=N/N(C)C)o2)c2ccc(/C=N/N(C)C)o2)o1	GDH-TPI inh 65
O=C1N/C(=N/S(=O)(=O)c2ccccc2)S/C1=C/c1cccnc1	GDH-TPI inh 33
COc1cccc(CNC(=O)COc2ccc(C(=O)c3ccccc3)cc2)c1	none
CCOC(=O)/C(C#N)=C1\CC2CCC1(C)C2(C)C (centres undefined)	UGM FP inh 13 (no result: BH1578 lux ind)
CC(C)(C)C(=O)N1N=C(c2ccc(NS(C)(=O)=O)cc2)CC1c1cccs1 (centres undefined)	FBA Mtb inh 112
COc1cccc(C=N[C@@H](CO)[C@@H](O)c2ccc([N+](=O)[O-])cc2)c1O	none
O=C(Nc1c2c(nn1-c1ccccc1)CS(=O)(=O)C2)c1ccccc1C(F)(F)F	none
COC(=O)/C=C1\S/C(=N/N=C/c2ccco2)NC1=O	GDH-TPI inh 33
Nc1nonc1-n1nnc(C(=O)N/N=C/c2cccnc2)c1CSC1=NCCS1	none
Cc1ccc(S(=O)(=O)N2CCOCC2)cc1C(=O)OC(C)C(=O)NC1CCCC1 (centres undefined)	none (no result: RecA splice inh)
COc1ccc(NC(=O)NS(=O)(=O)c2ccc(C)cc2)cn1	UGM FP inh 67 (no result: Rv3671c inh)
Cc1cc(OCC(=O)NC2CCN(Cc3ccccc3)CC2)c2c(C)cc(=O)oc2c1	none
CC1C(=O)c2ccccc2CC1C(=O)O (centres undefined)	none (no result: RecA splice inh, UGM FP inh, Rv3671c inh)
COC(=O)Cc1c(C)c2c(OCc3nn[nH]n3)cc(C)cc2oc1=O	FBA Mtb inh 172.3
CCn1cc(/C=C(\NC(=O)c2ccccc2Cl)C(=O)N2CCN(C)CC2)c2ccccc21	GDH-TPI inh 39 (no result: UGM FP inh, Rv3671c inh)
COc1ccc(Nc2nnc(SCC(=O)c3cc4ccccc4o3)s2)cc1	GDH-TPI inh 37.4
O=C(NCc1n[nH]c(=S)n1-c1ccc(Br)cc1)c1ccc(S(=O)(=O)N2CCCCC2)cc1	none (no result: RecA splice inh)
Cc1ccc(CN(C(=O)COc2ccc(C)c(C)c2)C2CCS(=O)(=O)C2)o1 (centres undefined)	none
COc1cccc2[nH]c3c(N4CCC(C(N)=O)CC4)ncnc3c12	FBA Mtb inh 183
O=C(NCc1ccc(F)cc1)C(c1ccccc1)c1ccccc1	none
O=C(CNC(=O)c1ccco1)N/N=C/c1ccc(O)cc1O	none
COc1ccc(-n2nc3cc(C)c(N)cc3n2)cc1Cl	GDH-TPI inh 36
O=C(C1CCN(S(=O)(=O)c2cc(Cl)ccc2Cl)CC1)N1CCOCC1	none
O=c1[nH]c(=S)n(-c2ccc(F)cc2)c(O)c1/C=N/N1CCOCC1	GDH-TPI inh 31
COc1ccc(-c2ccc(C(c3c(C)[nH][nH]c3=O)c3c(C)[nH][nH]c3=O)o2)c([N+](=O)[O-])c1	none (no result: RecA splice inh, UGM FP inh, Rv3671c inh)
C#CCOc1ccc(Br)cc1/C=N/O	none
COc1ccccc1Cc1c(-c2ccccc2)nc2ccc(Cl)cn12	none (no result: RecA splice inh, UGM FP inh, Rv3671c inh, BH1578 lux ind, GDH-TPI inh)
COc1ccc(NC(=O)CN(C)C(=O)c2cccc(S(=O)(=O)N3CCN(Cc4ccccc4)CC3)c2)cc1	none
Cc1[nH]n(-c2ccccc2)c(=O)c1/C=C1/C=c2ccccc2=N1	RecA splice inh 34.5 (no result: UGM FP inh, Rv3671c inh)
C[C@H]1CN([C@@H](C)CO)C(=O)c2cc(-c3ccccc3F)cnc2O[C@@H]1CN(C)C(=O)NC1CCCCC1	none (no result: RecA splice inh, UGM FP inh, Rv3671c inh)
O=c1onc(-c2ccccc2)n1Cc1ccc([N+](=O)[O-])cc1	none (no result: RecA splice inh, UGM FP inh, Rv3671c inh)
Clc1ccc(NN(Cc2ccncc2)c2ccc(Cl)cc2)cc1	none (no result: RecA splice inh, UGM FP inh, Rv3671c inh)
CCOC1=C/C(=C/c2c(N)n3nc(CC(=O)N4CCCCC4)sc3nc2=O)C=CC1=O	none
O=C(NCc1ccco1)c1ccc2nc([C@@H]3O[C@H](CO)[C@H](O)[C@H](O)[C@H]3O)[nH]c2c1	none (no result: RecA splice inh, UGM FP inh, Rv3671c inh)
O=C(O)c1cccc2c1C(=O)c1ccc(-c3ccc(OC(F)(F)F)cc3)cc1S2(=O)=O	GDH-TPI inh 32 (no result: RecA splice inh)
O=C(CCS(=O)(=O)c1ccccc1)N1CCN(c2ccccc2)CC1	none
Cc1ccn(CC(=O)N/N=C/c2cc([N+](=O)[O-])ccc2O)n1	GDH-TPI inh 49
NC(=N\N=Cc1ccco1)/C(N)=N/N=Cc1ccco1	GDH-TPI inh 58 (no result: RecA splice inh, UGM FP inh, Rv3671c inh)
